The record followed here is PubChem BioAssay.

Unmarked numbers belong to inactive results. No rule for the calls is given here.

Sequence of Botulinum neurotoxin type A (Clostridium botulinum) (P0DPI0 whole entry, looked up): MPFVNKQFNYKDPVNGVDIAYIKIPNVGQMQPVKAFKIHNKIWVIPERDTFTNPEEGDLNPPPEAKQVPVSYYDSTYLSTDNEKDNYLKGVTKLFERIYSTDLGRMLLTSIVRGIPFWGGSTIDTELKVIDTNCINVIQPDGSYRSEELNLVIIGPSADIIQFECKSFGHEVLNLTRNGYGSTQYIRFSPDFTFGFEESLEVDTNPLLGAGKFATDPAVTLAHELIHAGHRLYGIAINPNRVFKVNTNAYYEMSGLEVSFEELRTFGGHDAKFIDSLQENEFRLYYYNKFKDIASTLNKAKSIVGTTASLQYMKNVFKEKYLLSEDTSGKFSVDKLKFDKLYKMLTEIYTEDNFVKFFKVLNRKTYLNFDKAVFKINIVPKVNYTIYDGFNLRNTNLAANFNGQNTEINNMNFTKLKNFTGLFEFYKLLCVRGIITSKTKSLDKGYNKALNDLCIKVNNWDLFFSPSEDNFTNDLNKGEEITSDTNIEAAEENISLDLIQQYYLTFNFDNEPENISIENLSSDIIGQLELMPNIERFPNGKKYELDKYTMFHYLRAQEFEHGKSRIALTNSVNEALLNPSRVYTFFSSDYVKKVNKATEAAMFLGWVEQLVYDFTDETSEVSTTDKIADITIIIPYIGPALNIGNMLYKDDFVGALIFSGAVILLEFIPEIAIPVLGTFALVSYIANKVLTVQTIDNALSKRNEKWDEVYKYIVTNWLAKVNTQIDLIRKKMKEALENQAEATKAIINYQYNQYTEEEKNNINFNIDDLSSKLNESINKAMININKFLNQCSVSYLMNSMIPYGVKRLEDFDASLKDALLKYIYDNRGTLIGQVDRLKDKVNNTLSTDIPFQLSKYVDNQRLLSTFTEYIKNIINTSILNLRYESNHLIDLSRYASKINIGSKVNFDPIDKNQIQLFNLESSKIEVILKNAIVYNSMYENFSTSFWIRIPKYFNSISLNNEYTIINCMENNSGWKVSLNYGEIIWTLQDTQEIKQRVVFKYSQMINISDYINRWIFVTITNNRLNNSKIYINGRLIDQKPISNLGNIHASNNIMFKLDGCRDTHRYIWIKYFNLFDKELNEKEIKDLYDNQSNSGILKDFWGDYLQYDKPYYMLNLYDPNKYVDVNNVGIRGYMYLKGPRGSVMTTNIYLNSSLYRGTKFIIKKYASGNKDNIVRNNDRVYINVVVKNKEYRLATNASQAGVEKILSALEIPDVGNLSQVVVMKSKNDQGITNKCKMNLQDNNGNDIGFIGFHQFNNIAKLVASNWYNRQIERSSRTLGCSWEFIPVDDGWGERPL
Sequence of Lethal factor (Bacillus anthracis) (P15917 whole entry, looked up): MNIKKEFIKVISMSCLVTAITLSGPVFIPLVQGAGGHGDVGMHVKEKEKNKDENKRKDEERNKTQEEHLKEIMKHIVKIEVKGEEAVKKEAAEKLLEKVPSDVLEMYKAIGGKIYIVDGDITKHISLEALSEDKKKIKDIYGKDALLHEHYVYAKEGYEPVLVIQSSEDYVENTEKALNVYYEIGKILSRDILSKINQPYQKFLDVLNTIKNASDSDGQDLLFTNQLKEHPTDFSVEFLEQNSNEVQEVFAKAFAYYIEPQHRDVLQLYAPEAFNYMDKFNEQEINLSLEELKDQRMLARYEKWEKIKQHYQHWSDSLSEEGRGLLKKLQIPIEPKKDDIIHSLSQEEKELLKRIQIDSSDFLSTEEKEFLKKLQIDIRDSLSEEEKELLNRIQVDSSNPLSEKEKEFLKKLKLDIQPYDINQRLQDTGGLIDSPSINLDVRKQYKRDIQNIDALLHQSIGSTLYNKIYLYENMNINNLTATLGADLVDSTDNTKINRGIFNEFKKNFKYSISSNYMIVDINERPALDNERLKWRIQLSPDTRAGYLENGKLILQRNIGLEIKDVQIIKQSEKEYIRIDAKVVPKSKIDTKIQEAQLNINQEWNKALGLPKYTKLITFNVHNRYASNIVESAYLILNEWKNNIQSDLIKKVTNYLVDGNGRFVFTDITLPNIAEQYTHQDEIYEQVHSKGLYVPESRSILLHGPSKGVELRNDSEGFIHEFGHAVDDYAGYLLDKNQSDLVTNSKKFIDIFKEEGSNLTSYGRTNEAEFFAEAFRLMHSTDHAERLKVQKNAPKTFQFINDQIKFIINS

One test has as its target Botulinum neurotoxin type A (Clostridium botulinum) (UniProt P0DPI0). Kind of test: BoNT/A light chain protease inhibitors, biochemical, multiplex microsphere flow cytometry, validation set (AID 588460). Conditions: at 10 µM, active compounds read high.
`O=C(Cc1c[nH]c2ccccc12)OCCOC(=O)Cc1c[nH]c2ccccc12`: the inhibition is -0.1%.

As for `CC(=O)OCC(OC(C)=O)C(OC(C)=O)C(OC(C)=O)C(=O)Nc1cccc(C)c1` (stereo not given), the inhibition was 1.2%.

In the case of `CCc1cc(=O)oc2cc(C)c(CN3CCCC(C)C3)c(O)c12` (stereo not given), the inhibition was -0.1%.

Regarding `O=C(COc1ccc2c(-c3ccccc3)cc(=O)oc2c1)NCc1cccs1`, the inhibition is -0.1%.

For `CCC(=O)Nc1ccc(C(=O)N2CCN(C(=O)c3ccco3)CC2)cc1`, the inhibition is -1.9%.

Turning to `O=c1cc(-c2ccc3c(c2)OCCO3)oc2ccc(Cl)cc12`, the inhibition is -0.6%.

On to `CC(=O)N1c2ccccc2C(C)=CC1(C)C`, for which the inhibition was -0.7%.

`C[N+](C)(C)CCOP(=O)(O)OP(=O)([O-])OC[C@H]1O[C@@H](n2ccc(N)nc2=O)[C@H](O)[C@@H]1O`: the inhibition was 0.6%.

Consider `CC1(C)CC(=O)c2cnc(NC(=O)C3CCCC3)nc2C1`, for which the inhibition is -1.3%.

Turning to `CC[N+](C)(C)Cc1ccccc1Br`, the inhibition is -0.1%.

With `CC1(C(=O)O)CCC(C(=O)NC2CCCCCC2)C1(C)C` (stereo not given), the inhibition was -1.2%.

Regarding `COc1cccc(OC)c1C(=O)Nc1nc2ccc([N+](=O)[O-])cc2s1`, the inhibition was 3.3%.

Regarding `CC12CCCCN1CCCc1c2[nH]c2ccccc12` (stereo not given), the inhibition was -0.2%.

Regarding `Cc1c(OCC(F)(F)F)ccnc1CS(=O)c1nc2ccccc2[nH]1` (stereo not given), the inhibition was -0.5%.

In the case of `C#CCN(C)CCCOc1ccc(Cl)cc1Cl`, the inhibition was -1.4%.

`COc1ccc(-c2nc(NC(C)=O)sc2-c2ccc(OC)cc2)cc1`: the inhibition is 1%.

Turning to `Cc1cc(OC(=O)CNC(=O)OC(C)(C)C)c2c(C)cc(=O)oc2c1`, the inhibition was -0.7%.

`COC(=O)CCC(=O)CN`: the inhibition was 0.6%.

For the compound `CC(C)c1ccc(/C=C/C(=O)O)cc1`, the inhibition was -0.1%.

For `C[C@@H]1C[C@H]2[C@@H]3CCC4=CC(=O)C=C[C@]4(C)[C@@]3(F)[C@@H](O)C[C@]2(C)[C@H]1C(=O)CO`, the inhibition is -1.7%.

Take `Cc1ccc2[nH]c3c(c2c1)CCNC3=O`: the inhibition was -0.5%.

Take `COc1ccccc1C(O)c1nccn1C` (stereo not given): the inhibition was -0.7%.

On to `NC(=O)[C@@H]1[C@@H]2C(=O)N(c3ccc(F)cc3)C(=O)[C@@H]2[C@H]2C=Cc3ccccc3N21`, for which the inhibition is 1.5%.

Regarding `COc1ccccc1C(=O)Nc1cc2cc(Br)ccc2oc1=O`, the inhibition is 1.1%.

In the case of `CCOc1ccc(CC2CCC(=O)NC2=O)cc1` (stereo not given), the inhibition is -0.5%.

Consider `CC(=O)N(CCC1(c2ccc(C)cc2)CCOC(C(C)C)C1)Cc1ccco1` (stereo not given), for which the inhibition is 0%.

As for `COc1ccc2[nH]cc(C(=O)CCl)c2c1`, the inhibition was -1.3%.

For the compound `CCOC(=O)C(NC(C)=O)C(O)c1ccc([N+](=O)[O-])cc1` (stereo not given), the inhibition is 2.6%.

Regarding `CC(C)(C)n1c(=O)[nH]c2c(c1=O)CCC2`, the inhibition is -0.4%.

Regarding `OC(C#CCN1CCCC1)(c1ccccc1)c1cccnc1` (stereo not given), the inhibition is -1%.

For `O=C(O)C1[C@H]2C(=O)N(C3CCCC3)C[C@]23C=C[C@H]1O3` (stereo not given in full), the inhibition is 1.3%.

Consider `CC1(C)CC(=O)c2cn3c(nc2C1)nc1ccccc13`, for which the inhibition was -0.2%.

Take `Cc1ccccc1OCC(O)CN1CCN(C)CC1` (stereo not given): the inhibition was -0.4%.

Regarding `COc1ccc(CCN(C)CCCC(C#N)(c2cc(OC)c(OC)c(OC)c2)C(C)C)cc1OC` (stereo not given), the inhibition was 1.8%.

Regarding `CCC(C)NCCOCCOc1ccc(Cl)cc1Br` (stereo not given), the inhibition was 0.2%.

Consider `CC(=O)c1ccc(CCCCCCCCCC(=O)O)s1`, for which the inhibition was 0.3%.

With `COc1ccc(C2C3=C(OC(C)=O)c4ccccc4C3=Nc3c2c(=O)n(C)c(=O)n3C)cc1` (stereo not given), the inhibition was 0.1%.

As to `O=C1CC[C@@H](CN(Cc2ccccc2)Cc2cn[nH]c2-c2cc3ccccc3o2)N1`, the inhibition is 1.2%.

`COC(=O)CSc1nc2ccc(N)cc2s1`: the inhibition was -1%.

Consider `CCOC(=O)C(=O)Nc1ccc(Oc2ccccc2)cc1`, for which the inhibition is 0%.

Another test concerns the target Lethal factor (Bacillus anthracis) (UniProt P15917). The test is described as follows: Lethal factor protease inhibitors, Bacillus anthracis, multiplex microsphere cleavage assay, validation set (AID 588461). Conditions: flow cytometry, at 10 µM, active compounds read high.
As for `O=C(Cc1c[nH]c2ccccc12)OCCOC(=O)Cc1c[nH]c2ccccc12`, the inhibition was -5.9%.

Regarding `CC(=O)OCC(OC(C)=O)C(OC(C)=O)C(OC(C)=O)C(=O)Nc1cccc(C)c1` (stereo not given), the inhibition was 3.1%.

For the compound `CCc1cc(=O)oc2cc(C)c(CN3CCCC(C)C3)c(O)c12` (stereo not given), the inhibition is -3.1%.

As for `O=C(COc1ccc2c(-c3ccccc3)cc(=O)oc2c1)NCc1cccs1`, the inhibition is -6%.

In the case of `CCC(=O)Nc1ccc(C(=O)N2CCN(C(=O)c3ccco3)CC2)cc1`, the inhibition is -2.7%.

For the compound `O=c1cc(-c2ccc3c(c2)OCCO3)oc2ccc(Cl)cc12`, the inhibition is 0.9%.

As for `CC(=O)N1c2ccccc2C(C)=CC1(C)C`, the inhibition was -8.5%.

For `C[N+](C)(C)CCOP(=O)(O)OP(=O)([O-])OC[C@H]1O[C@@H](n2ccc(N)nc2=O)[C@H](O)[C@@H]1O`, the inhibition is 8.1%.

On to `CC1(C)CC(=O)c2cnc(NC(=O)C3CCCC3)nc2C1`, for which the inhibition is -3.2%.

For `CC[N+](C)(C)Cc1ccccc1Br`, the inhibition was 0.6%.

For `CC1(C(=O)O)CCC(C(=O)NC2CCCCCC2)C1(C)C` (stereo not given), the inhibition was -7.7%.

`COc1cccc(OC)c1C(=O)Nc1nc2ccc([N+](=O)[O-])cc2s1`: the inhibition is 7.5%.

Regarding `CC12CCCCN1CCCc1c2[nH]c2ccccc12` (stereo not given), the inhibition is -11.1%.

On to `Cc1c(OCC(F)(F)F)ccnc1CS(=O)c1nc2ccccc2[nH]1` (stereo not given), for which the inhibition is -2.4%.

`C#CCN(C)CCCOc1ccc(Cl)cc1Cl`: the inhibition is -10.6%.

As to `COc1ccc(-c2nc(NC(C)=O)sc2-c2ccc(OC)cc2)cc1`, the inhibition was 2.3%.

Turning to `Cc1cc(OC(=O)CNC(=O)OC(C)(C)C)c2c(C)cc(=O)oc2c1`, the inhibition was 5.4%.

Turning to `COC(=O)CCC(=O)CN`, the inhibition is 0.6%.

For the compound `CC(C)c1ccc(/C=C/C(=O)O)cc1`, the inhibition is 11%.

For `C[C@@H]1C[C@H]2[C@@H]3CCC4=CC(=O)C=C[C@]4(C)[C@@]3(F)[C@@H](O)C[C@]2(C)[C@H]1C(=O)CO`, the inhibition is 7.4%.

Take `Cc1ccc2[nH]c3c(c2c1)CCNC3=O`: the inhibition was -6.6%.

Regarding `COc1ccccc1C(O)c1nccn1C` (stereo not given), the inhibition was 0.4%.

For `NC(=O)[C@@H]1[C@@H]2C(=O)N(c3ccc(F)cc3)C(=O)[C@@H]2[C@H]2C=Cc3ccccc3N21`, the inhibition is -5.6%.

Regarding `COc1ccccc1C(=O)Nc1cc2cc(Br)ccc2oc1=O`, the inhibition was 0.4%.

Consider `CCOc1ccc(CC2CCC(=O)NC2=O)cc1` (stereo not given), for which the inhibition is -1.5%.

As to `CC(=O)N(CCC1(c2ccc(C)cc2)CCOC(C(C)C)C1)Cc1ccco1` (stereo not given), the inhibition is -7.5%.

On to `COc1ccc2[nH]cc(C(=O)CCl)c2c1`, for which the inhibition was -5.3%.

In the case of `CCOC(=O)C(NC(C)=O)C(O)c1ccc([N+](=O)[O-])cc1` (stereo not given), the inhibition was -2.3%.

Turning to `CC(C)(C)n1c(=O)[nH]c2c(c1=O)CCC2`, the inhibition was -3.9%.

As for `OC(C#CCN1CCCC1)(c1ccccc1)c1cccnc1` (stereo not given), the inhibition was -1.1%.

Take `O=C(O)C1[C@H]2C(=O)N(C3CCCC3)C[C@]23C=C[C@H]1O3` (stereo not given in full): the inhibition is 5.6%.

On to `CC1(C)CC(=O)c2cn3c(nc2C1)nc1ccccc13`, for which the inhibition is 0%.

With `Cc1ccccc1OCC(O)CN1CCN(C)CC1` (stereo not given), the inhibition is -2.2%.

For `COc1ccc(CCN(C)CCCC(C#N)(c2cc(OC)c(OC)c(OC)c2)C(C)C)cc1OC` (stereo not given), the inhibition is 6.4%.

On to `CCC(C)NCCOCCOc1ccc(Cl)cc1Br` (stereo not given), for which the inhibition is -2.1%.

For the compound `CC(=O)c1ccc(CCCCCCCCCC(=O)O)s1`, the inhibition was -1%.

On to `COc1ccc(C2C3=C(OC(C)=O)c4ccccc4C3=Nc3c2c(=O)n(C)c(=O)n3C)cc1` (stereo not given), for which the inhibition is 2.9%.

With `O=C1CC[C@@H](CN(Cc2ccccc2)Cc2cn[nH]c2-c2cc3ccccc3o2)N1`, the inhibition is -0.2%.

Turning to `COC(=O)CSc1nc2ccc(N)cc2s1`, the inhibition was 1.5%.

Consider `CCOC(=O)C(=O)Nc1ccc(Oc2ccccc2)cc1`, for which the inhibition is 1.3%.
